Reference: PubChem BioAssay (EPA / NIEHS)
Results filed as inconclusive are left out. Active and inactive are the calls of the source. The calls were made as follows: active = hit-call score of the fitted dose curve at least 0.9, where 1 is the maximum; inconclusive = response in the unintended direction; inactive = score below 0.9.

assay: TOX21_p53_BLA_p2_viability: Viability Assessment in the Tox21 HCT-116 p53 Agonism Beta-lactamase Assay, Phase 2 (AID 2283591);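 also: compound exposure lasted 16 h at 37 °C; actives lower the ATP signal meaning cytotoxicity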
Source text: TOX21_p53_BLA_p2 is a cell-based, single-readout assay that uses HCT116, a human intestinal cell line, […] in a 1536-well plate.TOX21_p53_BLA_p2_viability is an assay readout measuring cellular ATP content and detected with CellTiter-Glo Luciferase-coupled ATP quantitation.TOX21_p53_BLA_p2_viability used a type of viability reporter where loss-of-signal activity can be used to understand changes in the cell viability. Furthermore, this assay endpoint can be referred to as a secondary readout, because this assay has produced multiple assay endpoints where this one serves a viability function. To generalize the intended target to other relatable targets, this assay endpoint is annotated to the cell cycle intended target family, where the subfamily is cytotoxicity.
Thawing Method: Place 14 mL of pre-warmed thaw medium into a 15 mL of conical tub. Remove the vial of cells to be thawed from liquid nitrogen and thaw rapidly by placing at 37C in a water bath with gentle agitation for 1-2 minutes. Decontaminate the vial by wiping with 70% ethanol before opening in a biological safety cabinet. Transfer the vial contents drop-wise into 14 mL of thaw medium in a sterile 15-mL conical tub. Centrifuge cells at 900 rpm for 4 minutes and resuspend in thaw medium. Transfer contents to the T75 tissue culture flask containing Thaw Medium and place flask in a humidified 37C/5% CO2 incubator. Switch to growth medium at first passage.Propagation Method: Aspirate medium, rinse once in DPBS, add 0.25% Trypsin/EDTA and swirl to coat the cell evenly. Add an equal volume of Growth Medium to inactivate Trypsin after 2-3 minutes incubation at 37C. Centrifuge cells at 900 rpm for 4 minutes and resuspend in growth medium. Cell should be passage or fed at least twice a week.Assay Protocol: Harvest cells from culture in growth medium and resuspend in assay medium. 2.2 Dispense 4000 cells/5 uL/well into 1536-well black/clear bottom plates using a Multidrop dispenser. After the cells were incubated at 37C for 5 hours, 23 nL of compounds dissolved in DMSO were transferred to the assay plate by a PinTool resulting in a 217-fold dilution. Incubate the plates for 16 hours at 37C, 5% CO2. Add 1 uL of 6X LiveBLAzer FRET B/G (CCF4-AM) Substrate Mixture to each well using a BioRAPTR dispenser and incubate the plates at room temperature for 2 hours. Measure fluorescence intensity at 460 and 530 nm emission and 405 nm excitation by an Envision detector. Data is expressed as the ratio of 460nm/530nm emissions. Add 4 uL of Cell-titer Glo to each well using BioRAPTR and incubate the plates at room temperature for […]. For cell viability readout that measures cytotoxicity, 4 ul/well of CellTiter-Glo reagent was added into the assay plates using a Flying Reagent Dispenser. After 30 min incubation at room temperature, the luminescence intensity in the plates was measured using a ViewLux plate reader.

SMILES	outcome	AC50
FC(F)(F)c1ccc(Cl)c(Cl)c1	inactive	–
NC(N)=NC(N)=NCCc1ccccc1	inactive	–
CCCCC/C=C\C=C\C(=O)OCC	–	68.7 µM (active)
CC(C)N1C(=O)c2ccccc2C1=O	inactive	–
[O-]/[N+](=N\O)c1ccccc1	inactive	–
CCCCCCCC1CCCC1=O (stereo not given)	inactive	–
CCCCCC1CCC(=O)O1 (stereo not given)	inactive	–
C1=COCCC1	inactive	–
c1ccc2scnc2c1	inactive	–
CCCCCCOc1ccc(O)cc1	–	45.6 µM (active)
CCCCC1CCCCC(=O)O1 (stereo not given)	inactive	–
COc1ccc2[nH]cc(CCNC(C)=O)c2c1	inactive	–
CCOC(=O)CC1(C)OCC(C)O1 (stereo not given)	inactive	–
Cc1cc(O)c2c(c1)C(=O)c1cc(O)cc(O)c1C2=O	inactive	–
S=c1[nH][nH]c(=S)s1	inactive	–
Nc1ccc(O)c(N)c1	inactive	–
CCc1cccc(O)c1	inactive	–
CCCCOCCOC(=O)c1ccccc1C(=O)OCCOCCCC	inactive	–
CC(=O)c1ccc(O)cc1	inactive	–
CNC(=C[N+](=O)[O-])NCCSCc1ccc(CN(C)C)o1	inactive	–

SMILES	outcome	AC50
O=c1cc(-c2ccc(O)cc2)oc2cc(O)cc(O)c12	inactive	–
CCCCCCOC(C)=O	inactive	–
COC(=O)C(C)Oc1ccc(Oc2ncc(C(F)(F)F)cc2Cl)cc1 (stereo not given)	inactive	–
CCCCCCCOC(C)=O	inactive	–
Nc1ccn([C@H]2CC[C@@H](CO)O2)c(=O)n1	inactive	–
O=S1(=O)CC(Cl)(Cl)C(Cl)(Cl)C1	–	7.38 µM (active)
CCCCCCCCCCCCS	inactive	–
CCCCOCCOCCO	inactive	–
CCCCCCCCCCCCCC(=O)OCC	inactive	–
CCCCCCCC(=O)N(C)C	inactive	–
CC(O)CNCC(C)O (stereo not given)	inactive	–
O=Cc1ccccc1O	inactive	–
CC1(C)CC(N)CC(C)(CN)C1 (stereo not given)	inactive	–
C[Si]1(C)N[Si](C)(C)N[Si](C)(C)N1	inactive	–
COc1ccccc1O	inactive	–
Cc1ccc(C(C)(C)O)cc1	inactive	–
O=[N+]([O-])c1cc(N(CCO)CCO)ccc1NCCO	inactive	–
CC(=O)C1C(=O)C=C(C)OC1=O (stereo not given)	inactive	–
O=S(=O)(O)CCCN1CCOCC1	inactive	–
CC1COC(=O)O1 (stereo not given)	inactive	–
